# Source: PubChem BioAssay
# Pf Dd2 growth = inhibitors of Plasmodium falciparum Dd2 growth. P. falciparum Dd2 growth, SYBR Green, 72 h. Potency, µM (titrated, usually from 28.9 µM), inactives show top-dose activity, negative = inhibition, usual class: inhibitors. 4.3% of 120,000 active; active = well fitted inhibition curve with a large enough effect;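 note: plate controls were DMSO vehicle for no effect and reference drug for full effect; nearly all actives have a fitted effect of over 65% in size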
#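 Readout: SYBR Green fluorescence, 485 nm excitation, 535 nm emission, after ~16 h lysis at 37C. Before that, Dd2-infected red cells (2.5% hematocrit) grew 72 h with compound, 29 uM top final concentration.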
# * hit, by the source's call; i = inactive; [ ] = another dose, or the depositor's remark. This excerpt belongs to a sample that is enriched for hits. Potency is the fitted concentration of half-maximal effect.
SMILES,Pf Dd2 growth
CCCNC(=O)CC(c1ccc(OC)c(OC)c1)c1c[nH]c2c(CC)cccc12 (stereo unspecified),-11.4%
O=C1CC(c2ccccc2)N(C(=O)CNC(=O)CN2CCCC2=O)CCCCCN1 (stereo unspecified),-20.0%
COc1ccc(C)cc1NC(=O)c1ccc2c(c1)N(C)C1CCCN1C2=O (stereo unspecified),i
COc1ccc(C2CC(=O)N(Cc3ccc(F)cc3)c3ccccc3S2)cc1 (stereo unspecified),i
COCC1CN(C)CC12CCN(Cc1ccc(F)cc1F)CC2 (stereo unspecified),-25.4%
Cc1ccc(C(=O)N2C[C@@H](F)C[C@H]2C(=O)N2CCCCC2)c(C)c1,16.4%
Cc1nc2c(c(-c3ccc(Cl)cc3)n1)CCN(C(=O)c1ccccc1C)CC2,-15.5%
CCOc1ccccc1N1CCN(C(=O)CCn2ccn3nc4c(c3c2=O)CCCC4)CC1,-6.8%
C#CCN(C)C(=O)C[C@@H]1c2nc(NC(=O)CCCCC)sc2C[C@@H]2[C@](C)(CO)[C@H](O)CC[C@]21C,10µM*
C[S+](=O)([O-])N1CC2(CCCCN2Cc2ccccn2)Cc2ccccc21 (stereo unspecified),8.91µM*
Cc1ccc(C(=O)N2CCCN(S(C)(=O)=O)C(c3ccccc3)CC(=O)NCC2)cn1 (stereo unspecified),-9.0%
O=C(Nc1ccc(Cl)c(C(F)(F)F)c1)c1ccc2c(c1)CCN2S(=O)(=O)c1ccccc1,8.91µM*
CC(=O)N(C1CC1)C1CCOC2(CCN(C(=O)NCc3ccccc3)CC2)C1 (stereo unspecified),-7.9%
CSc1nc(NCCOC(C)=O)c(C#N)c(-c2ccc(C(C)(C)C)cc2)n1,10µM*
O=c1[nH]c(N2CCOCC2)nc2c1CCN(Cc1ccc(C(F)(F)F)cc1)CC2,1.26µM*
COc1ccc(C(=O)NC2CCN(c3cnn(CC4CC4)c(=O)c3)CC2)c(OC)c1,7.94µM*
Cc1cc(C(=O)N[C@H](c2ccccn2)C2CC(O)C2)c2c(C)noc2n1 (stereo partly specified),-4.0%
COc1cc(C2c3c(-c4ccccc4O)n[nH]c3C(=O)N2Cc2ccncc2)cc(OC)c1OC (stereo unspecified),-9.6%
O=C(CC(F)(F)F)N1CCC(N2C(=O)C3(CCCC3)C2c2ccccc2)CC1 (stereo unspecified),6.31µM*
COCCN(CCOC)CC[C@@H]1CC[C@H](O)[C@@H](C(=O)NC2CCCCC2)O1,-12.4%[44.1 µM]
CC1=C[C@@H](CNC(=O)COc2ccccc2)[C@H](C(C)C)C[C@H]1CC(=O)NCc1cccnc1,i
Cn1cccc1C(=O)N1CCCN(Cc2ccncc2)C(c2ccccc2)CC(=O)NCC1 (stereo unspecified),2.51µM*
CN(CC(=O)N1CCC(CCOc2ccc(F)cc2)C1)S(=O)(=O)c1cccs1 (stereo unspecified),-14.6%
CCCCOc1ccc(C(=O)N2CCN(CCc3ccccn3)CC2)cc1,47.8%
Cc1ccc(CNC(=O)Cn2c(-c3ccccc3)nc(C)c(CCO)c2=O)cc1,7.4%
SMILES,Pf Dd2 growth
O=C(CN1C(=O)NC2(CCS(=O)(=O)CC2)C1=O)Nc1cc(F)cc(F)c1,23.0%
COc1ccc(C(=O)NCCn2cc(SCC(=O)Nc3ccc(C)cc3)c3ccccc32)cc1,-28.0%
CC(C)CC(=O)N1CCCCCC1CN1CCOCC1 (stereo unspecified),-15.3%
CCOc1ccccc1CN1CCC2(CCN(C(=O)Cc3ccc(F)cc3)CC2)Oc2ccccc21,8.91µM*
CCOc1ccc(N(CC)C(=O)CCc2nc(-c3ccccc3F)no2)cc1,46.7%[0.594 µM]
Cc1ccc(CC(=O)NC(C)C(=O)N2CCN(c3ccccn3)CC2)cc1 (stereo unspecified),i
O=C(N[C@H]1CO[C@H]2[C@@H]1OC[C@@H]2n1nnnc1Oc1ccc(-n2ccnc2)cc1)c1ccc(C(F)(F)F)cc1,-21.6%
Cc1oc(C(O)c2ccccc2F)nc1C(=O)N1CCN(c2ccccn2)CC1 (stereo unspecified),i
CCC(=O)Nc1ccc(-c2c(-c3cc(OC)cc(OC)c3)nn(-c3ccc(C)cc3)c2OC(C)=O)cc1,-15.1%
CCc1cccc(CC)c1NC(=O)c1ccc2c(c1)CCN2S(=O)(=O)c1ccccc1,7.2%
CCOCCN1C(=O)COC[C@@H]1[C@H](O)c1ccc(NC(=O)c2ccnc(Cl)c2)cc1,-4.8%[44.1 µM]
O=C(Cc1cccs1)N1CCC(Oc2ncccc2C(=O)N2CCCCC2)C1 (stereo unspecified),i
N#Cc1cccc(C(=O)N2CCC3(CC2)CN(C2CCC2)CC3CO)c1 (stereo unspecified),-9.9%
O=C(N1CC(Oc2cccc(-c3nc(-c4ccccc4)no3)c2)C1)C1(c2ccccc2)CC1,i[5.79 µM]
CNC(=O)c1cc(-c2cccnc2)cc2c1OCCN2Cc1cccnc1,i
CCOc1ccccc1CN1CCC2(CCN(C(=O)c3cccc(OC)c3)CC2)Oc2ccccc21,-31.3%
O=C(Cc1ccc(OC(F)(F)F)cc1)N1CC(CNc2cccnc2)C2(C1)CN(c1ccccc1)C2 (stereo unspecified),-15.9%
Cc1ccccc1CN1CCC(CNc2ncnc3onc(-c4ccc(Cl)cc4)c23)CC1,8.91µM*
COc1cccc(-c2cc3c(=O)n(CCNC(=O)c4cc(C)cc(C)c4)ccn3n2)c1,-7.0%
CCOC(=O)C(C)NC(=O)c1c(C)oc2ncn(CC(C)C)c(=O)c12 (stereo unspecified),12.5%
Cc1cc(CN2CCC3(CC2)CCN(C(=O)c2ccco2)CC3CO)on1 (stereo unspecified),0.9%
O=C([C@@H]1C[C@H](Oc2cccnc2)CN1C(=O)c1n[nH]c2ccccc12)N1CCOCC1,-6.0%
COc1ccc(C2(C(=O)N3CCC4(CCCN(C)C4=O)C3)CCCC2)cc1 (stereo unspecified),-8.2%
COC(=O)c1ccc2c(c1)N(Cc1ccc(F)cc1)C(=O)c1ccccc1S2,5.2%
COC1CCC12CCN(C(=O)c1sc(C)nc1C)CC2 (stereo unspecified),17.8%
SMILES,Pf Dd2 growth
COCCOc1ccc(C(=O)N[C@@H]2CN(C(=O)Nc3cccc(C(F)(F)F)c3)CCC[C@H]2O)cc1,i
O=C(Cc1ccccc1F)N1CCC(c2noc(-c3cccnc3)n2)C1 (stereo unspecified),i[5.79 µM]
CC1CCN(Cc2c(O)ccc3c(=O)c(Oc4ccccc4Cl)c(C(F)(F)F)oc23)CC1,0.631µM*
O=C(c1ccncc1)N1CC2CCC(C1)N2Cc1ccc(-c2cccs2)cc1,-4.8%
CCOc1ccccc1NC(=O)N1C[C@H](Oc2cccnc2)C[C@@H]1C(=O)N1CCOCC1,4.3%
CN(C(=O)c1ccccc1)C1CCCc2ccccc21 (stereo unspecified),i
CCn1cc2nc(SCc3cccc(Cl)c3)n(Cc3ccc(C)cc3)c(=O)c2n1,i
Cc1ccc(S(=O)(=O)c2cn(Cc3ccccc3)c3cc(N4CCCC4)c(F)cc3c2=O)cc1,6.31µM*
Cc1cnc(C2CCN(S(=O)(=O)c3ccccc3)C2)n1C(C)C (stereo unspecified),3.98µM*
CCCCN(C(=O)C1CCC(CNS(=O)(=O)c2cccc3nsnc23)CC1)c1ccccc1 (stereo unspecified),2.24µM*
CN(Cc1ccccc1)C(=O)[C@H]1O[C@H](CCN2CCOCC2)CC[C@@H]1O,-11.5%[44.1 µM]
Cc1noc([C@@H]2CN(Cc3cccc(Cl)c3F)C[C@H]2CO)n1,-8.4%
C[C@@H]1C(=O)O[C@H]2[C@H]1CC[C@@]1(C)Cc3sc(NC(=O)c4ccncc4)nc3[C@@H](C)[C@H]21,i
Cc1ccccc1C(=O)Nc1ccc2nc(Nc3cccc(C(F)(F)F)c3)cc(C)c2c1,-8.6%
C=CCn1ccn2cnc(-c3ccccc3)c2c1=O,i
Cc1cc(C(=O)N2CCC3(CC2)C(=O)N(C)c2ccccc23)nn1C,22.0%
CN(Cc1ccccc1)C(=O)C[C@@H]1CCNC[C@@H]1Cc1cc(CN(C)c2ccccc2)on1,-29.9%
COCCNC(=O)C1COC2(CCN(C(=O)c3ccc(F)cc3)CC2)N1C(=O)c1cccc(OC)c1 (stereo unspecified),-0.7%
COc1ccc(NC(=O)C2CCN(c3cc(C(F)(F)F)ncn3)CC2)cc1OC,11.2µM*
